Measured values reported in PubChem BioAssay (Tox21).
“And” between values parts separate entries of the source, which are not always exact repeats. Identical values can stand only once. Results filed as inconclusive are left out. Some compounds were tested as several samples or in several runs, with calls that do not always agree. The source made the active and inactive calls. Calls follow the shape of the dose curve; as a rule, active = well fitted curve in the direction sought with a large enough effect in the repeat runs; inconclusive = weak or mixed curves; inactive = no such curve, though single readings can be large; an effect the other way counts as inactive or inconclusive.

Key:
[1] = qHTS RealTime-Glo MT Cell Viability Assay in HepG2 cells - 40 hour (AID 1224870); also: nearly all actives have a fitted effect of over 50% in size
In short: (§1)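 Real-time viability: cells seeded at 600 per well together with NanoLuc and cell-permeant prosubstrate, compounds added after 5 h incubation. Luminescence tracked at 0, 8, 16, 24, 32 and 40 h of exposure.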

[2] = A CellTox Green Cytotoxicity Assay to monitor cytotoxicity in HEK293 cells - 40 hour (AID 1224871); also: nearly all actives have a fitted effect of over 45% in size
In short: (§2)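 Nonlytic real-time cytotoxicity: HEK293 + CellTox Green reagent plated, 5 h preincubation, pintool compound addition (23 nL in DMSO), 37 C for 40 h, fluorescence measured at successive time points.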

[3] = qHTS RealTime-Glo MT Cell Viability Assay in HEK293 cells - 16 hour (AID 1224872); also: nearly all actives have a fitted effect of over 50% in size; also: potency is read from the fitted curve at half-maximal effect
In short: (§3)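 Viability tracked continuously by luminescence as live cells reduce a prosubstrate for NanoLuc; HEK293 cells preincubated 5 h, compound-treated at 37 C, and read at 0, 8, 16, 24, 32 and 40 h.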

[4] = qHTS RealTime-Glo MT Cell Viability Assay in HepG2 cells - 8 hour (AID 1224873); also: nearly all actives have a fitted effect of over 55% in size
In short: as §1

[5] = qHTS RealTime-Glo MT Cell Viability Assay in HEK293 cells - 40 hour (AID 1224874); conditions: RealTime-Glo luminescence; max response: stronger effect = lower value; also: nearly all actives have a fitted effect of over 50% in size; also: potency is read from the fitted curve at half-maximal effect
In short: (§4)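 Cells were seeded together with NanoLuc luciferase and a prosubstrate that viable cells reduce to a luciferase substrate. After a 5 h incubation at 37 C/5% CO2, compounds were added and luminescence was measured repeatedly during 40 h of treatment.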

[6] = A CellTox Green Cytotoxicity Assay to monitor cytotoxicity in HepG2 cells - 16 hour (AID 1224876); also: nearly all actives have a fitted effect of over 45% in size
In short: (§5)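 Read-out is fluorescence of a cyanine dye excluded from live cells that stains DNA of dead HepG2 cells, with signal proportional to cytotoxicity. Plates were read at 0, 8, 16, 24, 32 and 40 h after compound addition.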

[7] = qHTS RealTime-Glo MT Cell Viability Assay in HepG2 cells - 32 hour (AID 1224877); also: nearly all actives have a fitted effect of over 55% in size
In short: (§6)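 Viability was tracked continuously by NanoLuc luminescence from prosubstrate reduced by living HepG2 cells, at successive time points over 40 h of compound exposure. Cells with reagent were preincubated 5 h at 37 °C before compound addition.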

[8] = A CellTox Green Cytotoxicity Assay to monitor cytotoxicity in HepG2 cells - 24 hour (AID 1224878); also: nearly all actives have a fitted effect of over 45% in size; also: potency is read from the fitted curve at half-maximal effect
In short: as §5

[9] = A CellTox Green Cytotoxicity Assay to monitor cytotoxicity in HepG2 cells - 40 hour (AID 1224879); also: nearly all actives have a fitted effect of over 40% in size; also: potency is read from the fitted curve at half-maximal effect
In short: as §5

[10] = qHTS RealTime-Glo MT Cell Viability Assay in HEK293 cells - 0 hour (AID 1224880); also: top concentration of the series differs between compounds; nearly all actives have a fitted effect of over 45% in size
In short: as §4

[11] = A CellTox Green Cytotoxicity Assay to monitor cytotoxicity in HEK293 cells - 32 hour (AID 1224881); also: nearly all actives have a fitted effect of over 40% in size
In short: as §2

[12] = A CellTox Green Cytotoxicity Assay to monitor cytotoxicity in HepG2 cells - 0 hour (AID 1224882); also: nearly all actives have a fitted effect of over 35% in size
In short: as §5

[13] = A CellTox Green Cytotoxicity Assay to monitor cytotoxicity in HepG2 cells - 32 hour (AID 1224883); also: nearly all actives have a fitted effect of over 50% in size; also: potency is read from the fitted curve at half-maximal effect
In short: as §5

[14] = A CellTox Green Cytotoxicity Assay to monitor cytotoxicity in HEK293 cells - 8 hour (AID 1224884); also: nearly all actives have a fitted effect of over 35% in size
In short: as §2

[15] = qHTS RealTime-Glo MT Cell Viability Assay in HepG2 cells - 16 hour (AID 1224885); also: nearly all actives have a fitted effect of over 50% in size
In short: as §6

[16] = qHTS RealTime-Glo MT Cell Viability Assay in HEK293 cells - 24 hour (AID 1224886); also: nearly all actives have a fitted effect of over 50% in size; also: potency is read from the fitted curve at half-maximal effect
In short: as §3

[17] = qHTS RealTime-Glo MT Cell Viability Assay in HEK293 cells - 8 hour (AID 1224887); also: nearly all actives have a fitted effect of over 50% in size; also: potency is read from the fitted curve at half-maximal effect
In short: as §4

[18] = A CellTox Green Cytotoxicity Assay to monitor cytotoxicity in HEK293 cells - 16 hour (AID 1224888); also: nearly all actives have a fitted effect of over 35% in size
In short: as §2

[19] = qHTS RealTime-Glo MT Cell Viability Assay in HepG2 cells - 0 hour (AID 1224889); also: nearly all actives have a fitted effect of over 50% in size
In short: as §6

[20] = A CellTox Green Cytotoxicity Assay to monitor cytotoxicity in HEK293 cells - 24 hour (AID 1224875)
In short: as §2
% is scaled to controls: 0 for no effect and ±100 for the full control effect.

COC(=O)Nc1nc2ccc(S(=O)c3ccccc3)cc2[nH]1 (configuration not stated)
active: Potency [3] 1340 nM | Potency [5] 756 nM | Potency [9] 848 nM | Potency [16] 952 nM
inactive and 1.69 µM (active): Potency [17]
inactive: Potency [1] | Potency [2] | Potency [4] | Potency [6] | Potency [7] | Potency [10] | Potency [11] | Potency [12] | Potency [14] | Potency [15] | Potency [18]
inactive and 952 nM (active): Potency [13]
inactive and 10.7 µM (active): Potency [8]

COc1c(Cl)c(Cl)c(Cl)c(Cl)c1Cl
inactive: Potency [1] | Potency [2] | Potency [3] | Potency [4] | max response [5] -6.1% and 5.51% | Potency [6] | Potency [7] | Potency [8] | Potency [9] | Potency [10] | Potency [11] | Potency [12] | Potency [13] | Potency [14] | Potency [15] | Potency [16] | Potency [17] | Potency [18] | Potency [19]

CN1C(C(=O)Nc2ccccn2)=C(O)c2ccccc2S1(=O)=O
inactive: Potency [1] | Potency [2] | Potency [3] | Potency [4] | max response [5] 10.9% and -0.648% | Potency [20] | Potency [7] | Potency [8] | Potency [9] | Potency [10] | Potency [11] | Potency [12] | Potency [14] | Potency [15] | Potency [16] | Potency [17] | Potency [18] | Potency [19]

Cc1c(C(N)=O)cc([N+](=O)[O-])cc1[N+](=O)[O-]
inactive: Potency [1] | Potency [2] | Potency [3] | Potency [4] | max response [5] 1.58% and 7.25% | Potency [6] | Potency [7] | Potency [8] | Potency [9] | Potency [10] | Potency [11] | Potency [12] | Potency [13] | Potency [14] | Potency [15] | Potency [16] | Potency [17] | Potency [18]

CCOCCOCCO
inactive: Potency [1] | Potency [2] | Potency [3] | Potency [4] | max response [5] 10.2% and 7.38% | Potency [20] | Potency [6] | Potency [7] | Potency [8] | Potency [9] | Potency [10] | Potency [11] | Potency [12] | Potency [13] | Potency [14] | Potency [15] | Potency [16] | Potency [17] | Potency [18] | Potency [19]

c1cc(-c2ccncc2)ccn1
inactive: Potency [1] | Potency [2] | Potency [3] | Potency [4] | max response [5] -8.48% and 4.82% | Potency [20] | Potency [6] | Potency [7] | Potency [8] | Potency [9] | Potency [10] | Potency [11] | Potency [12] | Potency [13] | Potency [14] | Potency [15] | Potency [16] | Potency [17] | Potency [18]
